Source: PubChem BioAssay (Broad Institute)
T cruzi growth-1 = T. cruzi intracellular proliferation inhibitors, primary screen, cell-based, beta-gal Tulahuen parasites, NIH3T3 host, luminescence. T. cruzi beta-gal in NIH3T3, GalScreen luminescence, 90 h. inhibition, % at 8.34 µM. 77,000 tested, 5.9% active. AID 624255, 2012;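 active = mean inhibition above about 93%, with at least 55% of replicates each passing it, limit read from the data, passing the limit was not always enough; inconclusive = only one of those two conditions holds; inactive = neither condition holds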
C diff HTS = C. difficile growth inhibitors, primary screen, HTS | 86,000 tested, 0.25% active | Clostridium difficile clinical isolate growth, OD600, 24 h; stronger effect = lower value | growth activity, negative = inhibition, % at 16 µg/mL (by protocol);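 active = mean growth activity at or below -80% and every replicate also at or below -80%; inconclusive = mean at or below -80% but some replicate above -80%; inactive = mean growth activity above -80%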;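 note: 0% = DMSO wells and -100% = levofloxacin 16 µg/mL wells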
Pf Dd2 growth = P. falciparum Dd2 growth inhibitors, primary screen, SYBR Green fluorescence, single dose replicates; 72 h; stronger effect = lower value; activity change, % at 10 µM; 94,000 tested, 2.3% active; in the data active = activity change below about -80%; inconclusive = no clear call, values can overlap the other calls
T cruzi growth-2 = T. cruzi intracellular proliferation inhibitors, confirmation, cell-based, NIH3T3 host, beta-gal parasite, luminescence, cherry-pick; T. cruzi beta-gal in NIH3T3, GalScreen luminescence, 90 h; AID 651739, 2012; shares compounds with T cruzi growth-1; 5,600 tested, 72% active; inhibition, % at 8.35 µM;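 active = mean replicate inhibition above about 95% and at least 55% of replicates individually reaching it, limit read from the data; inconclusive = only one of the two criteria is met; inactive = neither criterion is met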
T cruzi growth-3 = inhibitors of intracellular T. cruzi replication, confirmation, NIH3T3 host cells, beta-gal parasites, cherry-pick, set 2; AID 651740, 2012; 5,600 tested, 21% active; shares compounds with T cruzi growth-1; T. cruzi beta-gal in NIH3T3, GalScreen luminescence, 90 h; inhibition, % at 2.09 µM;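 active = mean inhibition above about 95%, with at least 55% of replicates also reaching it, limit read from the data; inconclusive = meets just one of the two conditions; inactive = meets neither condition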;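 note: plate controls were neutral control median for no effect and positive control median for full effect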
NIH3T3 tox = cytotoxicity in mouse NIH/3T3 fibroblasts, confirmation, cytotoxicity control for T. cruzi proliferation inhibitor project, cell-based, cherry-pick, single point. cytotoxicity (signal decrease), % at 8.35 µM. 5,600 tested, 14% active. NIH/3T3 viability, CellTiter-Glo ATP luminescence, 90 h. shares compounds with T cruzi growth-1;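 active = mean signal decrease across replicates above about 35% based on untreated-well scatter, with enough replicates individually passing, limit read from the data; inconclusive = no rule stated though some were filed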;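 note: 0% = median of neutral control wells and 100% = median of positive control wells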
NIH3T3 tox 2 = NIH/3T3 fibroblast cytotoxicity, confirmation, cytotoxicity control, cell-based, cherry-pick, single point, set 2. shares compounds with T cruzi growth-1. NIH/3T3 viability, CellTiter-Glo ATP luminescence, 90 h. inhibition, % at 24.9 µM. 5,600 tested, 56% active. AID 651744, 2012;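 active = mean loss of cell viability signal at or above a set limit, and enough replicates individually reaching it; inconclusive = meets only the mean limit or only the replicate share; inactive = meets neither condition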;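 note: 0% = median of neutral control wells and 100% = median of positive control wells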
The depositor's hits bear a star; ? = inconclusive; nt = no result given. A selection: hits, their analogues and other compounds. The true share with any hit is near 6.7%.

SMILES	T cruzi growth-1	C diff HTS	Pf Dd2 growth	T cruzi growth-2	T cruzi growth-3	NIH3T3 tox	NIH3T3 tox 2
COCC(=O)N1CC2(CCN(Cc3nccs3)CC2)c2c(n(C)c3cc(OC)ccc23)[C@@H]1CO	nt	-3	-56	nt	nt	nt	nt
C[C@@H]1CCCCO[C@H](CN(C)Cc2ccc(C(F)(F)F)cc2)[C@@H](C)CN([C@@H](C)CO)C(=O)c2cc(NS(=O)(=O)c3ccc(Cl)cc3)ccc2O1	90	35	-48	nt	nt	nt	nt
C[C@H](CO)N1C[C@H](C)[C@H](CN(C)Cc2cccc(F)c2)Oc2ncc(C#CCc3ccccc3)cc2C1=O	-74	nt	-16	nt	nt	nt	nt
CC(C)CC#Cc1cnc2c(c1)C(=O)N([C@H](C)CO)C[C@@H](C)[C@@H](CN(C)Cc1ccccc1F)O2	58	-6	-10	nt	nt	nt	nt
COc1ccc(C#Cc2ccc3c(c2)[C@H]2[C@H](CCN2S(=O)(=O)c2ccccc2C)[C@H](CO)N3)cc1	77	-9	-33	nt	nt	nt	nt
CN1C(=O)c2cc(NC(=O)c3ccc(C(F)(F)F)cc3)ccc2OC[C@@H]2O[C@@H](CC(=O)NC3Cc4ccccc4C3)CC[C@@H]21	79	nt	-13	nt	nt	nt	nt
C[C@@H]1CN([C@H](C)CO)C(=O)c2cc(NC(=O)Nc3cccc4ccccc34)ccc2O[C@@H]1CN(C)Cc1ccc(Cl)c(Cl)c1	?	3	19	94	29	36*	25*
O=C(C[C@H]1CC[C@H]2[C@@H](COC[C@@H](O)CN2S(=O)(=O)c2ccc(Cl)cc2)O1)NCc1ccc(Cl)c(Cl)c1	104*	nt	2	100*	41	29	55*
C[C@H](CO)N1C[C@H](C)[C@@H](CN(C)C)OCCCC[C@H](C)Oc2ccc(NC(=O)Nc3ccc(F)cc3)cc2C1=O	8	3	0	nt	nt	nt	nt
C[C@H](CO)N1C[C@H](C)[C@H](CN(C)C(=O)Nc2cccc3ccccc23)Oc2ncc(-c3cc4ccccc4o3)cc2C1=O	?	67	-49	102*	89	45*	102*
COc1ccc2c3c(n(C)c2c1)[C@H](CO)N(C(=O)CN1CCOCC1)CC31CCN(C(=O)Nc2cccc(F)c2)CC1	nt	8	-12	nt	nt	nt	nt
O=C(C[C@@H]1C=C[C@@H](NC(=O)Nc2ccccc2F)[C@@H](CO)O1)NCc1ccccc1	nt	3	20	nt	nt	nt	nt
N#C[C@@H]1[C@@H](c2ccccc2)[C@H](CO)N1C(=O)CN1CCOCC1	64	-18	23	nt	nt	nt	nt
C[C@@H]1CN([C@@H](C)CO)C(=O)c2cc(/C=C/c3ccccc3)cnc2O[C@@H]1CN(C)C(=O)Nc1ccccc1F	109*	-3	-30	89	36	14	24*
C[C@@H]1CN([C@@H](C)CO)S(=O)(=O)c2ccc(C3=CCCC3)cc2O[C@H]1CN(C)C(=O)C1CCCCC1	?	-13	-22	91	60	26	41*
CCC(=O)N1CCCCN2[C@@H](CO)[C@H](c3ccc(-c4cccc(C#N)c4)cc3)[C@@H]2C1	107*	-2	27	85	77	29	61*
C[C@@H]1CCCCO[C@H](CN(C)S(=O)(=O)c2ccc(Cl)cc2)[C@@H](C)CN([C@@H](C)CO)C(=O)c2cc(NC(=O)Nc3ccccc3)ccc2O1	92	nt	-74	nt	nt	nt	nt
Cc1ccccc1S(=O)(=O)N1CC[C@@H]2[C@@H](CO)N(C)c3ccc(-c4ccccc4)cc3[C@@H]21	?	6	-2	111*	108*	23	104*
C[C@H]1CN([C@@H](C)CO)C(=O)c2cc(-c3ccccc3)cnc2O[C@@H]1CN(C)C(=O)Cc1ccccn1	-44	-2	-13	nt	nt	nt	nt
C[C@@H]1CCCCO[C@H](CN(C)C(=O)Nc2ccccc2)[C@H](C)CN([C@H](C)CO)C(=O)c2cc(NC(=O)c3ccccc3)ccc2O1	66	nt	-77	nt	nt	nt	nt
CN1c2ccc(-c3ccccc3F)cc2[C@H]2[C@H](CCN2C(=O)c2cccc(F)c2)[C@H]1CO	?	-10	11	107*	81	12	103*
CO[C@@H]1CN(C)C(=O)c2ccc(NC(=O)Nc3cccc(Cl)c3)cc2OC[C@H](C)N(C(=O)Nc2c(C)noc2C)C[C@@H]1C	50	nt	nt	nt	nt	nt	nt
CCNC(=O)C[C@@H]1CC[C@H]2[C@H](COc3ccc(NC(=O)c4cccs4)cc3C(=O)N2C)O1	15	-9	-4	nt	nt	nt	nt
C[C@H]1CN([C@@H](C)CO)C(=O)Cc2cc(NC(=O)Nc3ccc(F)cc3)ccc2O[C@@H]1CN(C)Cc1ccc(-c2ccccc2)cc1	80	5	1	nt	nt	nt	nt
O=C(NCc1ccc2c(c1)OCO2)[C@@H]1[C@@H](CO)[C@@H]2Cn3c(cccc3=O)[C@H]1N2Cc1cncnc1	18	-1	4	nt	nt	nt	nt
SMILES	T cruzi growth-1	C diff HTS	Pf Dd2 growth	T cruzi growth-2	T cruzi growth-3	NIH3T3 tox	NIH3T3 tox 2
C/C=C/c1ccc2c(c1)O[C@@H](CN(C)Cc1ccc(C(=O)O)cc1)[C@@H](C)CN([C@@H](C)CO)S2(=O)=O	nt	3	-10	nt	nt	nt	nt
C[C@H](CO)N1C[C@H](C)[C@@H](CN(C)Cc2cccnc2)Oc2cc(C#C[C@@H](C)O)ccc2S1(=O)=O	39	0	-9	nt	nt	nt	nt
Cc1cccc(-c2ccc(C3[C@@H]4CN(C(=O)c5ccncc5)C[C@H]3N4)cc2)c1 (stereo partly drawn)	nt	-8	-9	nt	nt	nt	nt
C[C@H]1CN([C@@H](C)CO)C(=O)Cc2cc(NC(=O)C3CCCCC3)ccc2O[C@@H]1CN(C)Cc1ccc2c(c1)OCO2	99*	-6	-46	96*	33	-19	14
COc1ccccc1CNC(=O)C[C@@H]1CC[C@@H](NC(C)=O)[C@H](CO)O1	?	4	-15	4	-24	-15	3
CN1c2ccc(Br)cc2[C@H]2[C@H](CCN2S(=O)(=O)c2ccccc2F)[C@@H]1CO	93*	7	9	107*	11	14	15
CCN1[C@@H]2c3ccc(-c4cccc(F)c4)c(=O)n3C[C@@H]2[C@@H](CO)[C@@H]1C(=O)N[C@@H](C)c1ccccc1	102*	2	-11	25	30	1	25*
C[C@@H]1CN([C@@H](C)CO)C(=O)Cc2cc(NC(=O)Cc3cn(C)c4ccccc34)ccc2O[C@@H]1CN(C)C	nt	0	5	nt	nt	nt	nt
C[C@@H]1CN([C@H](C)CO)C(=O)c2cc(NC(=O)c3ccccc3)ccc2O[C@@H](C)CCCCO[C@H]1CN(C)Cc1ccc(C(F)(F)F)cc1	80	23	-70	nt	nt	nt	nt
